Data: PubChem BioAssay AID1508645 (National Center for Advancing Translational Sciences (NCATS), 2021)
Records with an inconclusive call do not appear. Values without a mark were called inactive. Activity calls are given as the source filed them. Calls come from the whole dose curve; as a rule, active = well fitted cell-killing curve with a large enough effect; inconclusive = small, poorly fitted or top-dose-only effect, or effect the other way; inactive = no such curve, though single readings can be large or run the other way.

test: Cell viability assay in S16 Pmp22-HiBiT cells; conditions: S16 Schwann Pmp22-HiBiT viability, CellTiter-Glo, 24 h; series mostly up to 27.9 µM; activity change, negative = cytotoxicity: at the top concentration
Excerpt: Assay Provider: Jim Inglese Ph.D. National Center for Advancing Translational Science, National Institutes of Health, Rockville, MD CMT is a heterogeneous group of neurological disorders that affect approximately 1 in 2,500 people. In particular, the most common form of CMT, CMT1A is genetically linked to the duplication of the PMP22 gene which leads to Schwann cell overexpression, thus manifesting itself as a typical case of dose-sensitive diseases. To identify small molecule compounds that can mediate the expression of PMP22 we developed a phenotypic assay screening strategy by utilizing genome editing techniques to construct Schwann cell lines containing novel reporter technology to monitor the transcriptional or translational regulation of PMP22. For high sensitivity we use a bioluminescent reporter system embedded in the 3' UTR of the PMP22 gene (S16(c9) Pmp22-F2sN) to identify compounds that inhibit gene expression. […] We can further discriminate the effect of all transcriptionally active molecules on PMP22 translation or stability with an assay that incorporates a short NLuc peptide (HiBiT) at the C-terminus of expressed PMP22 (S16(f8) PMP22-HiBiT) allowing alpha complementation and luminescence detection of membrane-associated PMP22 protein. These assays were screened against the NCATS Sytravon Library Collection. Miniaturization of these assays to 1536-well plate format for quantitative high throughput screening (qHTS) yielded rich data sets immediately from the qHTS assay (S16(c9) Pmp22-F2sN), when compared with data from a cell viability assay (Cell TiterGlo) to identify compounds that decreased the output signals through cellular toxicity to streamline the selection process of actives for subsequent characterization using the HiBiT assay (S16(f8) PMP22-HiBiT).
Cell viability assay in S16 Pmp22-HiBiT cells PROTOCOL TABLE (format as described by Inglese J, Shamu CE and Guy RK. 2007) SEQUENCE No. (e.g., 1, 2, 3, etc.); PARAMETER (e.g., Cells, Incubation, Reagent, etc.); VALUE and DESCRIPTION. 1. Cells. Add 500-1,000 cells in 4 uL in growth media (DMEM High Glucose, No Phenol Red media + 10% heat-inactivated FBS + 1% Pen/Strep supplemented media) per well into Greiner 1536-well white/solid bottom high base, TC-treated plates. 2. Compounds. Library compounds and controls added at 23nL per well, transferred by Pin Tool. 3. Incubation. Incubate plates at 37C, 5% CO2, 95% RH for 24 h. 4. Reagent. Add 3uL CellTiter-Glo per well of Greiner 1536-well plates. 5. Incubation. Incubate plates at room temperature for 15 min., protect from light. 6. Detector. Luminescence measured using CCD-based camera (Viewlux). NOTES (numbers refer to Sequence numbers above; values are from representative experiments) 6. Luminescence Read: Clear filter; Exposure = 1 sec, Gain = High, Speed = Slow, Binning = 2X REFERENCES: 1. Inglese J, Shamu CE and Guy RK, Reporting data from high throughput screening of small molecule libraries, Nature Chemical Biology, 2007, 3(8): 438-441. doi.org/10.1038/nchembio0807-438 2. Yasgar A, Shinn P, Jadhav A, Auld DS, Michael S, Zheng W, Austin CP, Inglese J and Simeonov A, Compound Management for Quantitative High-Throughput Screening. J. Assoc. Lab. Auto., 2008, 13: 79-89. doi: 10.1016/j.jala.2007.12.004

SMILES	Potency	activity change, negative = cytotoxicity
COc1ccc(OC)c(NC(=O)CSc2c3c(nc4ccccc24)CCCC3)c1	16.2 µM (active)	–
COc1ccc(CCNC(=O)Cn2c(-c3cccs3)cc3cc(F)ccc32)cc1OC	–	-7.22%
Cc1ccc(CNC(=O)c2nc(S(=O)(=O)Cc3ccc(C)cc3)ncc2Cl)cc1	–	-3.09%
O=C(NCCCN1CCN(c2ccc(F)cc2)CC1)c1cc2c(Cl)nc3ccccc3c2s1	–	-13.9%
CCOC(=O)c1c(NC(=O)c2nc(S(C)(=O)=O)ncc2Cl)sc(C(C)=O)c1C	6.45 µM (active)	–
COc1ccccc1CNC(=O)CSc1nnc(C)c2c(C)n(-c3ccccc3)nc12	–	-8.04%
COc1cccc(-n2c(SCC(=O)c3ccc(Cl)cc3)nc3c([nH]c4ccccc43)c2=O)c1	–	23.1%
COC(=O)c1c(-c2ccc(Cl)cc2)noc1N1CCN(c2ccccc2OC)CC1	–	4.08%
Cc1ccc(S(=O)(=O)c2nnn3c2nc(NC2CCCCCC2)c2sccc23)cc1C	–	19.9%
COc1ccc(-c2noc(CSc3nnc(-c4ccncc4)n3-c3ccc(C)cc3)n2)cc1	–	-9.94%
COc1ccc(Nc2nc3c(S(=O)(=O)c4ccccc4)nnn3c3ccc(Cl)cc23)cc1	–	-15.1%
Cc1ccc(NC(=O)CSc2nc3ccc(NC(=O)COc4ccc(C)cc4)cc3s2)cc1	–	15.4%
Cc1cc(C)c(NC(=O)Cn2c(=O)n(Cc3ccco3)c(=O)c3ccc(C(=O)NC4CCCC4)cc32)c(C)c1	–	6.19%
CCc1ccccc1Nc1nn2c(=O)c3ccc(C(=O)Nc4cc(C)cc(C)c4)cc3nc2s1	6.45 µM (active)	–
COCCCNC(=O)c1ccc(-n2c(-c3ccccc3)cc3c2CCC(C)C3)cc1 (stereo not given)	–	-10.2%
CCOC(=O)c1cc2c(=O)n3ccccc3nc2n(Cc2ccco2)c1=NC(=O)c1cc(C)cc(C)c1	–	-2.04%
COc1ccc(N(CC(=O)Nc2cc(Cl)ccc2C)S(=O)(=O)c2c(C)noc2C)cc1	–	50.5%
CCc1ccc(C(=O)c2cn(CC(=O)Nc3cc(OC)cc(OC)c3)c3ccc(CC)cc3c2=O)cc1	–	-7.43%
CCC(Sc1nc2ccccc2c2nc(-c3ccccc3)nn12)C(=O)Nc1cccc(OC)c1 (stereo not given)	–	8.89%
Cc1c(Cl)cccc1NC(=O)c1oc2ccc(S(=O)(=O)N3CCC4(CC3)OCCO4)cc2c1C	–	20.1%

SMILES	Potency	activity change, negative = cytotoxicity
Cc1ccc(NC(=O)N2CCc3cc(S(=O)(=O)N4CCC(C)CC4)ccc32)cc1F	–	3.72%
CCOCCCNC(=O)c1ccc(-n2c(-c3ccccc3)cc3c2CCC(C)C3)cc1 (stereo not given)	–	-11.8%
O=C(CSc1nc2c([nH]c3ccccc32)c(=O)n1-c1cccc(Cl)c1)c1ccccc1	–	-12.8%
O=S(=O)(NCC(c1ccco1)S(=O)(=O)c1cccs1)c1ccc(Cl)cc1 (stereo not given)	–	-0.0414%
COc1ccc(NC(=O)c2oc3ccccc3c2NC(=O)Cc2ccc(F)cc2)c(OC)c1	–	14%
COc1ccccc1Nc1c2c(nc3ccc(NC(=O)/C=C/c4cccc(OC)c4OC)cc13)CCCC2	16.2 µM (active)	–
Cc1cc(NC(=O)C2CCCN(S(=O)(=O)c3cccc4nonc34)C2)ccc1Br (stereo not given)	–	-26.4%
COc1ccccc1Nc1nn2c(=O)c3ccc(C(=O)Nc4ccc(F)cc4)cc3nc2s1	4.57 µM (active)	–
COc1ccc(NC(=O)c2nc(S(=O)(=O)Cc3ccc(C)cc3)ncc2Cl)cc1	8.13 µM (active)	–
CCC(=O)N1CCc2cc(S(=O)(=O)CCC(=O)Nc3ccc(Cl)c(C(F)(F)F)c3)ccc21	–	20.4%
COc1ccc(Cl)cc1NC(=O)CCCS(=O)(=O)c1nc(-c2ccc(OC)c(OC)c2)cc(C(F)(F)F)n1	6.45 µM (active)	–
Cc1ccc(OCC(=O)Nc2ccc3nc(SCC(=O)N4CCc5ccccc54)sc3c2)cc1	–	-9.23%
CCOC(=O)c1ccc(N2C(=O)c3[nH]nc(-c4ccc(C)cc4)c3C2c2ccc(O)c(OCC)c2)cc1 (stereo not given)	–	14.4%
Cc1ccc(CNC(=O)c2ccc(Nc3nc4ccccc4n4nnnc34)cc2)cc1	–	-11.3%
CCC(=O)C1=C(c2cccc([N+](=O)[O-])c2)N(C(=O)CC)n2c(nnc2C2CCCCC2)S1	–	21.1%
CCc1ccc(OCC(=O)Nc2cc3oc4ccccc4c3cc2OC)cc1	–	5.96%
Cc1cccc(CS(=O)(=O)c2ncc(Cl)c(C(=O)Nc3nc4ccc(F)cc4s3)n2)c1	6.45 µM (active)	–
COCCCNC(=O)c1ccc2c(c1)N=C(C)c1c(C)ccc(C)c1S2	–	13.1%
O=C(Cn1c(-c2cccs2)cc2cc(F)ccc21)NCCCN1CCN(c2ccc(F)cc2)CC1	–	1.66%
Cc1ccc(C)c(NC(=O)Cn2c(=O)n(Cc3ccc4c(c3)OCO4)c(=O)c3ccc(C(=O)NC4CCCCC4)cc32)c1	–	5.15%
